Compound activity: PubChem BioAssay, several laboratories
Most compounds without a hit are left out; they make up all but 2.8% or so of the library.
Peg3 prom inh: Peg3 promoter activity inhibition; inhibition, % at 20 µM; HeLa PEG-Prom luciferase reporter, luminescence, overnight; 1.7% of 360,000 active;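 active means inhibition of at least 50% at 20 µM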
Shn3 3UTR inh: reduces Shn3 3'UTR luciferase signal in osteoblasts; Clone20 osteoblast Shn3 3'UTR firefly luciferase, 24 h; inhibition, % at 12.5 µM; 0.52% of 360,000 active; AID 588674;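 active means mean inhibition of at least 75% with every replicate also reaching 75%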
HIF-2a inh: inhibitors of HIF-2a; 786-0 RCC cells HIF-2a reporter, luciferase luminescence, overnight; inhibition, % at 18.8 µM; 0.72% of 360,000 active; AID 624352;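 active means inhibition of the luminescence signal of 40% or more relative to plate controls, in a single-dose primary screen at 18.75 µM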
KKLEB tox: CF airway cell cytotoxicity counter-screen; KKLEB CF airway cells viability, ATPlite luminescence, overnight; hits give low values; cells stimulated with P. aeruginosa culture filtrate; activity change (cytotoxicity), % at 5 µM; 0.36% of 360,000 active;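 active means corrected activity change at or below -50% at 5 µM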
MITF TRPM1 inh: reduces MITF-dependent TRPM1 promoter luciferase signal. SK-MEL-5 TRPM1 promoter luciferase, 24 h. inhibition, % at 12.5 µM. 0.83% of 330,000 active. AID 488899;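 active means mean inhibition across replicates of 60% or more, whatever share of single replicates reaches that level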
CF NFkB inh: cystic fibrosis NF-kB activation inhibition; KKLEB NF-kB-GFP reporter, PAF-induced, GFP fluorescence overnight; inhibition, % at 5 µM; 0.86% of 360,000 active;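 active means at least 50% inhibition at 5 µM, scaled per plate between neutral and stimulator controls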;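 further: PAF is a Pseudomonas aeruginosa culture filtrate used as stimulus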
Numbers stand for hits; n = inactive; u = inconclusive; x = not tested or not shown; ! = not active in a repeat.

SMILES	Peg3 prom inh	Shn3 3UTR inh	HIF-2a inh	KKLEB tox	MITF TRPM1 inh	CF NFkB inh
O=C(CCN1C(=O)/C(=C\c2ccccc2Cl)SC1=S)N1CCN(c2ccccc2)CC1	100	n	60	n	n	n
NC(N)=NS(=O)(=O)c1ccc(NC(=S)NC(=O)Cc2ccc(Cl)cc2)cc1	n	n	n	n	n	n
Cc1ccnc(NC(=O)C2CC(=O)N(c3ccc4c(c3)OCCO4)C2)c1 (stereo not given)	n	n	n	n	n	n
CC(=O)Oc1cccc(N2C(=O)c3cccc4c([N+](=O)[O-])ccc(c34)C2=O)c1	n	n	n	n	n	n
CCOC(=O)COc1ccccc1/C=N/O	n	n	n	n	n	n
CSc1ncnc2c1ncn2CCCN1CCN(C(=O)C2CC2)CC1	n	n	n	n	x	n
COc1ccc(OC)c(NC(=O)Nc2nc(C(N)CCc3ccccc3)cs2)c1 (stereo not given)	100	n	n	n	x	n
COc1ccc(NC(=O)COC(=O)/C=C/C(=O)OCC(=O)Nc2ccc(OC)c(Cl)c2)cc1Cl	56	n	n	n	n	n
Cc1cc(OCC(=O)Nc2ccc3oc(-c4ccncc4)nc3c2)ccc1Cl	53	n	n	n	n	n
CN(C(=O)c1cccc(NC(=O)Cc2ccc(NC(=O)C3CCCN(C(=O)CCc4ccccc4)C3)cc2)c1)C1CCC1 (stereo not given)	n	n	n	n	62	n
COc1ccc(S(=O)(=O)Nc2ccc(O)c3ccccc23)cc1	n	n	n	n	69	90
O=C(c1ccc([N+](=O)[O-])o1)N1CCN(Cc2ccccc2)CC1	n	n	n	n	n	n
CCCCC1(CO)C(=O)N(c2ccccc2)N(c2ccccc2)C1=O	n	x	n	n	n	n
COc1ccc(NC(=O)CN2CCC(NC(=O)c3ccc(OC)cc3)CC2)cc1	n	n	n	n	n	n
Cc1ccc(C(NC(=O)N2CCCCC2)=C(Cl)Cl)cc1F	53	n	n	n	n	n
CC(C)(C)OC(=O)NCCCCCNC(=O)c1[nH]cnc1C(=O)Nc1ccccc1	n	n	n	n	n	n
CC(C)(C)S(=O)(=O)c1nc2ccccc2s1	n	n	n	n	n	n
Cc1ccc2c(c1)/C(=N/OS(=O)(=O)c1ccccc1)CCS2	n	n	n	n	n	n
CC(=O)Nc1ccc(C(=O)Nc2cccc(S(=O)(=O)N(C)c3ccccc3)c2)cc1	n	n	n	n	n	n
COc1ccc2c(c1)CC(N1CCN(C)CC1)c1cc(OC)ccc1S2 (stereo not given)	68.9	n	n	n	n	n
CN1CCN(c2ccc(S(=O)(=O)N3CCOCC3)cc2)CC1	n	n	n	n	n	n
COc1cc(C(=O)NC2CCN(C)CC2)ccc1Nc1ncc2c(n1)N(C1CCCC1)CCC(=O)N2C(C)C	69	n	n	n	74	n
CCCOc1ccc(C(=O)C(c2ccccc2)N2CCOCC2)cc1 (stereo not given)	n	n	n	n	n	n
COc1ccccc1NC(=O)Nc1nc(C(N)Cc2ccc(Cl)cc2)cs1 (stereo not given)	106	n	n	n	x	n
CCn1c(SCC(=O)Nc2ccc(F)cc2)nnc1C1CC1	n	n	n	n	n	n
SMILES	Peg3 prom inh	Shn3 3UTR inh	HIF-2a inh	KKLEB tox	MITF TRPM1 inh	CF NFkB inh
CC(=O)Oc1c(I)cc(I)cc1C(=O)Nc1ccc(Cl)cc1	n	n	n	n	n	70
Cc1ccccc1-c1nc(-c2cccnc2)no1	n	n	n	n	n	n
O=C1c2c(O)ccc(O)c2C(=O)c2c(NCCNCCO)ccc(NCCNCCO)c21	100	93	63	n	95	82!
Cc1cc(C)c(S(=O)(=O)Nc2ccc3c4c(cccc24)CC3)c(C)c1	n	n	n	n	u	57
COc1cccc(/C=C2\SC(=S)N(CCC(=O)N3CCCCC3)C2=O)c1	90	n	46	n	n	n
O=C(NCc1ccccc1)C1(CC2CC(c3ccccc3)=NO2)CCNCC1 (stereo not given)	n	n	n	n	n	n
Cc1csc(SCC(=O)Nc2cccc3nsnc23)n1	n	n	n	n	n	64
COC(=O)C1=C(C)N(Cc2ccco2)C(=O)/C1=C\c1ccc([N+](=O)[O-])cc1	94	n	n	n	n	n
CC1=CC(C)(C)N=C(Nc2nc(C)c3cc(C)cc(C)c3n2)N1	61.0	n	n	n	n	n
CC1CC(C)(C)CC2(C1)NC(=O)N(CC(=O)N1CCN(Cc3ccc(C#N)cc3)CC1)C2=O (stereo not given)	n	86	n	n	n	n
CC#CCN1c2ccccc2[C@]23C[C@@H](C(=O)OC)N(C(=O)C4CCC4)C2=NC(C(=O)OC)=C(C(=O)OC)[C@H]13	75	n	n	n	n	n
COc1cccc2sc(=NC(=O)CS(=O)(=O)c3ccc(Cl)cc3)n(C)c12	n	88	n	n	n	n
CC1CCc2c(sc3ncn(CC(=O)N=Nc4c(O)[nH]c5ccccc45)c(=O)c23)C1 (stereo not given)	n	n	n	n	n	n
O=C(NCc1cccnc1)c1csc([C@@H]2O[C@H](CO)[C@H](O)[C@H](O)[C@H]2O)n1	n	n	n	n	x	n
COc1ccc(CCNC(=O)Nc2nc(C(N)Cc3ccccc3)cs2)cc1OC (stereo not given)	n	n	n	n	x	n
Cc1ccc(C(C)C)c(OCc2ccc(C(=O)N/N=C/c3ccc(O)c(O)c3)cc2)c1	n	n	71.5	n	n	n
C[N+](C)(C)CCC(=O)N1C/C(=C/c2ccccc2)C(=O)/C(=C\c2ccccc2)C1	77	n	n	n	n	n
COc1ccccc1NC(=S)NCCc1c[nH]c2ccccc12	n	n	n	n	n	n
c1ccc2c(C[C@@H]3CNCCN3CC3CCCCC3)cccc2c1	94	n	n	n	n	n
COc1ccc(/C=C2\SC(=S)N(CCC(=O)N3CCCCC3)C2=O)cc1	50	n	76	n	n	n
Cc1cc(CN(C)C(=O)c2cc(COc3ccc4ncccc4c3)on2)on1	n	n	n	n	n	n
Cc1ccc(C(=O)CC(SCC(=O)O)c2ccc([N+](=O)[O-])cc2)cc1 (stereo not given)	n	n	n	n	n	n
CCN(CC)C(=S)Sc1c(-c2ccccc2)c2cc(Cl)ccc2[nH]c1=O	n	87	n	n	n	n
COc1ccc(COC(=O)c2ccc(Br)c(S(=O)(=O)N3CCOCC3)c2)cc1F	n	n	n	n	n	n
C=CCOc1ccc(CNc2ccc3[nH]c(=O)[nH]c3c2)cc1	n	n	n	n	n	n
Cc1ccn(-c2ccc(NC(=O)c3cccs3)cc2)n1	n	n	n	n	n	n
